In all, about 310,000 compounds went through this assay and about 14,000 (4.5%) showed an effect of 50% or more. The effect is printed as a negative number. Many of the other results were omitted from the sample, so strong results are more common in it than they were.
Molecular target: human ether-à-go-go-related gene (hERG) potassium channel (human, UniProt Q12809)
Assay: primary screen, population patch clamp on CHO cells stably expressing hERG; higher = less effect of the substance
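Also: peak tail current of the secondary pulse compared with the same well before compound.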

Chain of human ether-à-go-go-related gene (hERG) potassium channel (Q12809 whole entry, looked up): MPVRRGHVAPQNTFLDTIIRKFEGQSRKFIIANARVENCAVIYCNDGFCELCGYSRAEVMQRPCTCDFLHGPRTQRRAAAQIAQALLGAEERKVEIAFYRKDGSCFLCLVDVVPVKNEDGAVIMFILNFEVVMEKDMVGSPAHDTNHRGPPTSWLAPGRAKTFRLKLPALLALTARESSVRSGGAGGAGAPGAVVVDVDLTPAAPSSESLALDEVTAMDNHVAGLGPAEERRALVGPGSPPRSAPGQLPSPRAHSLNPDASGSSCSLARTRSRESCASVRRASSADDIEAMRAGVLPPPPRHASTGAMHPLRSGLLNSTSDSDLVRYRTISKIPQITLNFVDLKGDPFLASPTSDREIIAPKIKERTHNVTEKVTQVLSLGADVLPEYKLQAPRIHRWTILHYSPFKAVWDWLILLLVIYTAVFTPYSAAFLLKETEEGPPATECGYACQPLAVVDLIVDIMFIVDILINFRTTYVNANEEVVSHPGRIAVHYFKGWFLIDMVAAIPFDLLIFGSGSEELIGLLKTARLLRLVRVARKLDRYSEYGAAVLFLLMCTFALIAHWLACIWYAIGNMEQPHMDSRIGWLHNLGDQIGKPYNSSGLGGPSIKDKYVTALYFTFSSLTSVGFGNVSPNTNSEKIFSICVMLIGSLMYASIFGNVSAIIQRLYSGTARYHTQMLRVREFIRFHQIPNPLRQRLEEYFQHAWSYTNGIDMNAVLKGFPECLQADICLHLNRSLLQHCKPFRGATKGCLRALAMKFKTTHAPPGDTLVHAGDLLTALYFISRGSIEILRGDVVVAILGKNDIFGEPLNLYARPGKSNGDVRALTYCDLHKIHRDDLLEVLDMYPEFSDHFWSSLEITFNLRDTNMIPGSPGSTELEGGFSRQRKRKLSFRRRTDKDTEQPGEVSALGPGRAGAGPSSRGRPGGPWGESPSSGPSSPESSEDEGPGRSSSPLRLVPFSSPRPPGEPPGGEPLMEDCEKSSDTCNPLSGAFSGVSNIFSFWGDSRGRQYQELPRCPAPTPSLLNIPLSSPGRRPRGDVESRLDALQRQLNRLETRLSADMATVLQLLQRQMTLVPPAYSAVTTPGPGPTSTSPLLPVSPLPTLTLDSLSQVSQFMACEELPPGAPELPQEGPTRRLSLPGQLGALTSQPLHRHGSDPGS

Row | Structure (SMILES) | hERG current change (%, negative = inhibition) at 10uM [%]
1 | CCn1c2ccccc2c2cc(CN3CCN(Cc4cc(OC)ccc4O)CC3)ccc21.O=C(O)C(=O)O | 7.15
2 | CCCOc1ccc(N2C(=O)CC(SC(=NCC)NCC)C2=O)cc1 (stereo not drawn) | 11.9
3 | CCOc1ccccc1NC(=O)[C@@H](NC(=O)c1ccccc1F)C(C)C | -6.35
4 | CCCCCCCNC1=CC(=O)CC(c2ccccc2)C1 (stereo not drawn) | -81.3
5 | COC(=O)c1ccc(S(=O)(=O)NCc2ccco2)o1 | 6.1
6 | Brc1ccc(-c2csc(N/N=C/c3cccnc3)n2)cc1 | 19.6
7 | O=C(Cn1cnc2ccccc2c1=O)NCCC(=O)N1CCN(c2ccccc2)CC1 | -7.6
8 | COc1cc2nc(COc3ccc(C#N)cc3)n(CC#N)c(=O)c2cc1OC | -50.7
9 | Cc1nnc(SCC(=O)Nc2ccc3c(c2)OCCO3)s1 | 16.9
10 | NS(=O)(=O)c1cccc(NC(=O)COC(=O)C2(c3cccc(F)c3)CCCC2)c1 | -6.66
11 | CCOC(=O)C1CCCN(c2c(NCCN3CCCCC3C)c(=O)c2=O)C1 (stereo not drawn) | 5.47
12 | COC(=O)c1c(NC(=O)/C=C/c2ccco2)sc2c1CCC2 | 17.6
13 | O=C1CSC(c2cn(-c3ccccc3)nc2-c2cc3ccccc3o2)N1Cc1ccccc1 (stereo not drawn) | -6.82
14 | CC(=O)c1ccc(NC(=O)C(C)N(C)CC(=O)Nc2cccc(F)c2)cc1 (stereo not drawn) | -17.3
15 | CN(C)CCCNc1nc(-c2ccccc2)nc2ccccc12.Cl | -13.5
16 | COc1ccc(CCC(C)NCc2ccc(C(F)(F)F)cc2)cc1 (stereo not drawn) | -66.3
17 | CCN(CC)C(=O)CSc1nc2cc3c(cc2c(=O)n1Cc1ccc(OC)cc1)OCO3 | 12.1
18 | CC1=CC(C)(C)N(C(=O)CSc2nnc(N)s2)c2ccccc21 | 6.19
19 | c1csc(CNc2ncnc3ccc(-c4ccoc4)cc23)c1 | -13.4
20 | CCOc1ccc(C(=O)N2CCc3cc(OC)c(OC)cc3C2)cc1OCC | 2.45
21 | Cc1ccc(NC(=O)C(c2ccccc2)N2CCN(CC(=O)NC3CC3)CC2)cc1Cl (stereo not drawn) | -46.7
22 | Cc1nonc1OCCNc1ccc([N+](=O)[O-])c2cccnc12 | -18

Row | Structure (SMILES) | hERG current change (%, negative = inhibition) at 10uM [%]
23 | CCN(CC)CCNC(=O)c1ccc2c(c1)NC(=O)c1ccccc1S2 | -31.9
24 | CC1(c2nnc(Cc3ccccc3)o2)CC(c2ccc([N+](=O)[O-])cc2)=NO1 (stereo not drawn) | -63.2
25 | CC(=O)Nc1c2c(nn1-c1ccccc1C)CS(=O)C2 (stereo not drawn) | 18.7
26 | COc1cnc(-c2ccccc2)nc1OC | 12.4
27 | Cc1ccc(SCc2cc(=O)c3c(=O)n(-c4ccccc4)[nH]c3[nH]2)cc1 | 7.34
28 | CCCCCCNC(=O)c1cc(-c2ccco2)nc2ccccc12 | -11.5
29 | N#Cc1ccc(-c2ccc(OCC(O)CN3CCOCC3)cc2)cc1 (stereo not drawn) | -18.4
30 | CC(=O)c1ccc(S(=O)(=O)Nc2ccc(C(=O)N(C)CC(=O)Nc3cccc(C)c3C)cc2)cc1 | 14.5
31 | CC(C)NCCCCOc1cccc(Br)c1.O=C(O)C(=O)O | -25.8
32 | CCN(CC)c1ccc(CN2CCCCCC2)cc1 | -20.4
33 | O=C(CCn1nc(-c2ccc(Cl)cc2)ccc1=O)N1CCC2(CC1)OCCO2 | -39.8
34 | O=C(CN1CCCC1c1cccs1)Nc1cccc(S(=O)(=O)N2CCCC2)c1 (stereo not drawn) | -0.843
35 | Cc1ccc(CNC(=O)C2CCC(=O)N(CCc3cccc(F)c3)C2)cc1 (stereo not drawn) | -38
36 | C/C=C/c1ccc(OCCCCN2CCN(CC)CC2)c(OC)c1.O=C(O)C(=O)O | -29.5
37 | Cc1cc(N/N=C/c2ccc(F)cc2)nc(NCc2ccccc2)n1 | -64.2
38 | CCOC(=O)C1(CC2CC2)CCN(Cc2cnc(-c3ccccc3C)nc2)CC1 | -10.4
39 | COc1ccc(CC(=O)N/N=C/c2cc([N+](=O)[O-])cc(Br)c2O)cc1 | 6.88
40 | Clc1ccc(-c2c[n+](Cc3ccc(Cl)cc3Cl)c3n2CCCCC3)cc1.[Br-] | -66
41 | Cc1cc(C)cc(N2CC(c3nc4ccccc4n3C)CC2=O)c1 (stereo not drawn) | -10.8
42 | O=C(CSc1nnc(-c2ccco2)c(-c2ccco2)n1)c1ccccc1 | 4.5
43 | CCOC(=O)N1CCN(C(=O)CN(c2cccc(C(F)(F)F)c2)S(=O)(=O)c2ccccc2)CC1 | -43.6
44 | O=P(CCCCCCCCCP(=O)(c1ccccc1)c1ccccc1)(c1ccccc1)c1ccccc1 | -56.1

Row | Structure (SMILES) | hERG current change (%, negative = inhibition) at 10uM [%]
45 | CCC(/C=C1\Sc2ccc(OC)cc2N1CC)=C\c1sc2ccc(OC)cc2[n+]1CCCS(=O)(=O)[O-] | 15
46 | COc1cc(NC(=O)c2ccc(NS(=O)(=O)c3c(C)noc3C)cc2)cc(OC)c1 | 1.03
47 | COc1ccc(CCNC(=O)C2CCN(Cc3nc(-c4cccc(Cl)c4)oc3C)CC2)cc1OC | -85.2
48 | COC(=O)c1sc(N)c(C(=O)OC)c1COC(=O)c1c(C)noc1C | -3.57
49 | CC(C)(C)C(=O)NC(=S)Nc1ccccc1C(=O)NC1CCCCC1 | -18
50 | CCOc1ccc(CN2CCN(C(=O)c3ccco3)CC2)cc1.O=C(O)C(=O)O | -26.8
51 | CN(C)CC(O)COc1ccc(-c2ccc(C#N)cc2)cc1 (stereo not drawn) | -57.5
52 | CC1(C)Cc2c(C#N)c(NCCCO)nc(-c3ccccc3)c2CO1 | -56
53 | CCOC(=O)/C(C#N)=C\c1ccc(N2CCN(C)CC2)cc1 | -38.2
54 | COC(=O)c1ccc(C(=O)OC)c(NC(=O)C2CCCO2)c1 (stereo not drawn) | 10.5
55 | COc1ccc(NC(=O)C/C(C)=N/NC(=O)C(=O)NC2CCCCC2)c(OC)c1 | -8.46
56 | CC(CN1CCOCC1)OC(=O)C(C)(c1ccccc1)c1ccccc1 (stereo not drawn) | -8.05
57 | CN1C(=O)/C(=C/c2cccc(Cl)c2)Sc2ccc(C(=O)N3CCOCC3)cc21 | -50.3
58 | O=C(NCc1ccccc1Cl)c1ccc2c(=O)n(CC3CCCO3)c(=S)[nH]c2c1 (stereo not drawn) | 10.1
59 | Cc1ccc2oc(C(=O)NCC(c3ccco3)N3CCCC3)c(C)c2c1 (stereo not drawn) | -33.8
60 | CC1(C)CN(c2ccc(N3CC(C)(C)C3=O)cc2)C1=O | 4.66
61 | O=C(O)C1CCCN(S(=O)(=O)c2cccc3cccnc23)C1 (stereo not drawn) | 10.9
62 | C/C(=N\NC(=O)CSc1nc2ccccc2s1)c1ccco1 | 0.0885
63 | C=CCn1c2ccccc2c2nnc(SCCN3CCCCC3)nc21 | -46.4
64 | Cc1nn(Cc2ccccc2)c(C)c1C(=O)O | -19.1
65 | COc1ccc(N2CCN(CC(O)COc3ccc4c(c3)CCC4)CC2)cc1.Cl (stereo not drawn) | -48.3
66 | CC1CCN(CCCNC(=O)CN2CCN(Cc3ccc(Cl)cc3)C2=O)CC1 | -55.2

Row | Structure (SMILES) | hERG current change (%, negative = inhibition) at 10uM [%]
67 | COc1ccc(CN2CCC(CO)(Cc3ccccc3C(F)(F)F)CC2)c(F)c1 | -67.3
68 | Clc1ccccc1/C=C/c1nc(-c2cccnc2)no1 | 6.16
69 | Cc1cc(N)c2ccccc2n1 | 7.4
70 | O=C(OCc1ccc([N+](=O)[O-])cc1)c1ccccn1 | -28.2
71 | Cc1cccc(NC(=O)c2ccc(NCCc3ccccc3)c([N+](=O)[O-])c2)c1 | 6.78
72 | O=c1[nH]c(Cl)ccc1CN1CCOCC1 | 14.5
73 | COc1ccc(C(=O)N2CCCC(CCC(=O)NCc3ccc(F)c(F)c3)C2)cc1F (stereo not drawn) | -22.8
74 | O=C1N/C(=N\N=C\c2cccs2)SC1Cc1ccc(Cl)cc1 (stereo not drawn) | -8.96
75 | CC(C)NC(=O)COc1coc(CN2CCN(Cc3ccccc3)CC2)cc1=O | 11.9
76 | COc1ccc(CCC(C)Nc2cccc(C)c2)cc1 (stereo not drawn) | 4.48
77 | CC1=C(C)CC(C(=O)Nc2nccs2)C(C(=O)O)C1 (stereo not drawn) | 28.7
78 | CC(C)C(NC(=O)c1ccc(F)cc1)C(=O)Nc1cccnc1 (stereo not drawn) | 0.585
79 | CS(=O)(=O)N1CCN(Cc2ccc([N+](=O)[O-])cc2)CC1 | -23.6
80 | C(=C\c1ccco1)/c1nc2ccccc2[nH]1 | 8.91
81 | Cc1cccc(NC(=O)C2C(c3ccccc3)C2(Cl)Cl)c1 (stereo not drawn) | -5.35
82 | CCOC(=O)C1CCN(C(=O)COC(=O)Cc2ccc(Cl)cc2)CC1 | -22.7
83 | CN1C(=O)C(=Cc2ccc(N3CCOCC3)c([N+](=O)[O-])c2)C(=O)N(C)C1=O | 11.4
84 | CCn1cc(CNC(=O)/C=C/c2ccc([N+](=O)[O-])cc2)c(C)n1 | -33
85 | Cc1cccc(NC(=S)N2CCCN(c3ncccc3[N+](=O)[O-])CC2)c1 | -16.7
86 | COc1cc(NC(=O)C2CCCCC2)c(OC)cc1NC(=O)CN1CCCCC1 | -12
87 | COc1ccc(CN(C)CCc2ccccn2)cc1OC.O=C(O)C(=O)O | -5.06

From publication PMC4336329 (PLoS ONE, 2015)
